GLP1R ag = GLP-1 receptor (human) agonism; 380,000 compounds, 0.007% hits; Potency, µM (titrated, usually from 45.6 µM), for the others: top-dose activation, hits mostly activators; HEK293 GLP-1R CRE-luciferase, luminescence, 4-6 h; cells express a hypersensitive GLP-1R form; P43220; also: % of control where 0% means no effect
GLP-1R inv ag = acts as inverse agonist at human GLP-1 receptor. P43220. HEK293 GLP-1R CRE-luciferase, luminescence, 24 h; GLP-1R form is constitutively active. Potency, µM (doses to about 38.3 µM), for the others: at the top dose activity change, negative = inhibition, actives largely listed as inhibitors. 410,000 compounds, 1.6% hits. AID 624417; also: % is scaled to controls: 0 for no effect and ±100 for the full control effect; nearly all actives have a fitted effect of over 55% in size
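Inverse agonists were sought by their lowering of basal cAMP reporter luciferase output in HEK293 cells stably carrying constitutively active human GLP-1R, after 24 h compound treatment.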
HEK293 tox = cytotoxic in the GLP-1 receptor inverse agonist counter-screen | Potency, µM (top dose mostly 38.3 µM), without a hit: top-dose activity change, negative = inhibition, usual class: inhibitors | AID 624418 | 410,000 compounds, 0.13% hits | HEK293 cAMP-luciferase reporter cells, luminescence, 24 h;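 also: loss of luciferase light is scored as toxicity; % is scaled to controls: 0 for no effect and ±100 for the full control effect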
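1536-well qHTS counterscreen of the MLSMR; 200 cells/uL, 12 h pre-incubation, 23 nL cpd, 24 h at 37 deg C 5% CO2, luciferase detection reagent, 12 min RT, luminescence. Inhibition = undesired.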
PTHR1 agonist = activates the human parathyroid hormone receptor PTHR1; Q03431; HEK293 GP2 PTHR1 cells, GloSensor cAMP luminescence, 1 h; Potency, µM (doses to about 115 µM), for inactives: at the top dose activation, usual class: activators; 410,000 compounds, 0.075% hits; AID 743266; also: nearly all actives have a fitted effect of over 55% in size
Target sequence (Q03431 whole entry, looked up): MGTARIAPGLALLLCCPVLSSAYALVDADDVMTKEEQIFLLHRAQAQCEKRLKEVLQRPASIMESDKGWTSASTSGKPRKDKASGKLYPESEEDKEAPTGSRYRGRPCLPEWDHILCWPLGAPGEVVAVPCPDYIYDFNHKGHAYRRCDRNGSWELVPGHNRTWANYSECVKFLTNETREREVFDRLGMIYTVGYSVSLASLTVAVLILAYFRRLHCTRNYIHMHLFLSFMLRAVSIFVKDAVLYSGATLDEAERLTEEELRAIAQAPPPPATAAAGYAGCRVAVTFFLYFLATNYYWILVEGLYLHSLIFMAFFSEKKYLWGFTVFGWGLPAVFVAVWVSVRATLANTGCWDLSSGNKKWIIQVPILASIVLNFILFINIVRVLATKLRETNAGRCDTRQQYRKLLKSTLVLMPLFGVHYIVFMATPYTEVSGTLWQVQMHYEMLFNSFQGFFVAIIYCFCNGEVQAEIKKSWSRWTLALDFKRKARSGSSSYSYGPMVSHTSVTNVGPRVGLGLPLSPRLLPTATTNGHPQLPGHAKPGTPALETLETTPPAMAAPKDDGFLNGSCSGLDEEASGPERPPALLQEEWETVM
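HEK-293-derived GP2 cells expressing PTHR1 and a GloSensor cAMP reporter, 3,000/well, plated overnight, given luciferin plus IBMX (each 0.5 mM as added) for 1 h at 37 °C, then compound for 1 h at 37 °C. Luminescence was read after 15 min at room temperature.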
Numbers without * were called inactive; i = inactive; u = inconclusive; x = not tested or not shown. In the library only some 1.7% were active in any assay of this set; here they are far more common. Calls follow the shape of the dose curve; as a rule, active = well fitted curve in the direction sought with a large enough effect; inconclusive = small, poorly fitted or top-dose-only effect, or another doubt; inactive = no such curve, though single readings can be large; an effect the other way counts as inactive or inconclusive. Potency is read from the fitted curve at half-maximal effect.

SMILES	GLP1R ag	GLP-1R inv ag	HEK293 tox	PTHR1 agonist
Cc1ccc(NC(=O)Cc2coc3ccc(C(C)C)cc23)cc1Cl	x	u	-9.7%	-82.1%
Fc1ccc(-c2nc3ccc(Br)cn3c2Cc2ccccc2)cc1	16.6%	8.91µM*	-13.0%	-10.9%
COc1cccc(NC(=O)CN(C)C(=O)c2cc(-c3ccco3)nc3ccccc23)c1	17.1%	-26.4%	-6.7%	i
CC(=O)[C@@]1(O)CC[C@H]2[C@@H]3C=C(Cl)C4=CC(=O)CC[C@]4(C)[C@H]3CC[C@@]21C	-3.2%	x	x	x
CC1(C)CC2CC(C)(CN2C(=O)c2cc(-c3ccc(F)cc3)on2)C1 (configuration not stated)	7.3%	u	-0.5%	-2.6%
CCOC(=O)c1ccc(/C=C2/C=C(c3ccccc3)N(c3ccc(Cl)c(C(=O)O)c3)C2=O)cc1	-1.2%	10µM*	-15.0%	-49.1%
CCOC(=O)c1cnc(-n2nc(C)cc2C)nc1NC	9.6%	u	u	-14.0%
